According to PubChem BioAssay AID588511 (Johns Hopkins Ion Channel Center, 2011):
Among all 310,000 compounds or so, about 3,600 (1.2%) were called active.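 Rule for the calls: active = ratio plate-corrected score three or more library SD toward inhibition, starting fluorescence score within five deviations; inactive = the rest.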 What follows is part of a selection rich in actives, with near analogues and random picks from the rest.

target: Anoctamin-1 (Mus musculus) (UniProt Q8BHY3); assay: TMEM16A chloride channel inhibitors, primary screen, cell-based, HTS (AID 588511); conditions: HEK293 TMEM16A/YFP iodide influx fluorescence, ionomycin; at 10 µM;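 for normalized B-score (activity score, 25-100; higher = stronger inhibition): score derived from kinetic fluorescence span divided by baseline fluorescence per well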
Sequence (Q8BHY3 whole entry, looked up): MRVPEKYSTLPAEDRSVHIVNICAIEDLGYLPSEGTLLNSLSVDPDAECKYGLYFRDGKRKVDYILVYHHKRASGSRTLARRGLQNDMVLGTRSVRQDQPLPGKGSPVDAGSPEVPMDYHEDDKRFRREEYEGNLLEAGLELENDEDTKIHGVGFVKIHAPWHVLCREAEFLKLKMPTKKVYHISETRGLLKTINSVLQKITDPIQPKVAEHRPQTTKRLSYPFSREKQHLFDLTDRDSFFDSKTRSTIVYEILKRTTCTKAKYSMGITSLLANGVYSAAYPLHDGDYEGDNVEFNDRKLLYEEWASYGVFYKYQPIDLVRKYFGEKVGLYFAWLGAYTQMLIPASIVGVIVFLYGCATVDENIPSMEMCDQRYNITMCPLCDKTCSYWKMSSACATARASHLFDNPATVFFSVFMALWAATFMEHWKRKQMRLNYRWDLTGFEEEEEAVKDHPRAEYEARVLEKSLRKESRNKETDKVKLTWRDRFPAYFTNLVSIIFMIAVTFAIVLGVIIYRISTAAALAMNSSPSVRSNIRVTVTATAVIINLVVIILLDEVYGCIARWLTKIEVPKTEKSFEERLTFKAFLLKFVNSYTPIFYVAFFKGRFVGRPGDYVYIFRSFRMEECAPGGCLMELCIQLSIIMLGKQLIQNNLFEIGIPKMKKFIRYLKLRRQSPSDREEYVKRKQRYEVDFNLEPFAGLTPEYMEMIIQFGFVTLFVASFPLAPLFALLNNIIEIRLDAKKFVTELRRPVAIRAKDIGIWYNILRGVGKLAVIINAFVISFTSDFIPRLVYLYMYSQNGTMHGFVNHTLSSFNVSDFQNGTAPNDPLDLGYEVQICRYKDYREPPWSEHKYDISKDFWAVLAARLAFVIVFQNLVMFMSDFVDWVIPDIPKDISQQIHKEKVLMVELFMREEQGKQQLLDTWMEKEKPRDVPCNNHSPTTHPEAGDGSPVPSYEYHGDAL

SMILES | normalized B-score (activity score, 25-100; higher = stronger inhibition)
Cc1ccc2c(c1)N(S(=O)(=O)c1cc(-c3cc(C)no3)ccc1C)CCO2 | 25 (active)
Cc1ccc(C2(C(F)(F)F)N=C3Sc4cc(C)cc(C)c4N3C(=O)N2)cc1 (centres undefined) | inactive
CCN(CC)S(=O)(=O)c1ccc(NC(=O)c2cnc(C)cn2)cc1 | inactive
O=c1[nH]c(SCc2ccccc2)nnc1-c1ccccc1 | inactive
CCOC(=O)c1ccc(NC(=O)c2cccnc2)cc1 | inactive
O=C(Cc1c(F)cccc1Cl)Nc1ncc([N+](=O)[O-])s1 | 100 (active)
Cn1cnc(C(F)(F)F)c1-c1ccc([N+](=O)[O-])cc1 | inactive
C/C(=N\NS(=O)(=O)c1ccc(Cl)cc1)c1ccc(NC(=O)c2ccco2)cc1 | inactive
Cc1cc2cc3c(cc2nc1SCC(=O)Nc1c(C)cccc1C)CCC3 | inactive
Cc1ccc(-n2ncc3c(N4CCN(c5ccc(F)cc5)CC4)ncnc32)c(C)c1 | 100 (active)
C[C@@H]1NC(=O)c2cc([N+](=O)[O-])cc(F)c2NCCC[C@@H](C(N)=O)NC(=O)[C@H](CC(N)=O)NC1=O | inactive
O=C(OCC1O[C@@H](OC(=O)c2cc(O)c(O)c(O)c2)[C@@H](OC(=O)c2cc(O)c(O)c(O)c2)[C@@H](OC(=O)c2cc(O)c(O)c(O)c2)[C@@H]1OC(=O)c1cc(O)c(O)c(O)c1)c1cc(O)c(O)c(O)c1 (some centres undefined) | inactive
COc1ccc(CN(C)C(=O)CC(c2ccccc2)c2ccccc2)cc1 | 25 (active)
CCC(C(=O)NCCC(C)C)N(Cc1ccccc1Cl)C(=O)c1snc(C(N)=O)c1N (centres undefined) | inactive
CCN(CC)S(=O)(=O)c1ccc(N(C)Cc2cccc(OC)c2OC)nc1 | 25 (active)
OC(c1ccccc1)C(CN1CCOCC1)c1ccccc1 (centres undefined) | inactive
CC(C)Oc1ccc(/C=C(\NC(=O)/C=C/c2ccco2)C(=O)NCCc2nc3ccccc3[nH]2)cc1 | inactive
COc1ccc(CN2CN(C3CCCC3)CSC2=S)cc1 | inactive
Cc1[nH]n(-c2cccc(Cl)c2)c(=O)c1-c1ccc(Cl)cc1 | 25 (active)
Cn1nnnc1NCc1ccc(Cl)c(Cl)c1 | inactive
Nc1ccc(C(=O)OCC(=O)NC2CCS(=O)(=O)C2)cc1[N+](=O)[O-] (centres undefined) | inactive
CCOC(=O)C1CCN(C(=O)C2CCCN(S(=O)(=O)c3ccc(OC)c(Cl)c3)C2)CC1 (centres undefined) | inactive
Cc1ccc(C(=O)NNC(=O)C(C)Oc2ccc3ccccc3c2)o1 (centres undefined) | inactive
Cc1cc(C)c(NC(=O)CN2CCCCCC2)c(C)c1 | inactive
CC1=NN(c2ccccc2)C(=O)C1C(=O)c1ccc([N+](=O)[O-])cc1 (centres undefined) | inactive

SMILES | normalized B-score (activity score, 25-100; higher = stronger inhibition)
COc1ccc(CCNC(=O)CS(=O)(=O)Cc2nc(-c3ccc(C)cc3)oc2C)cc1OC | inactive
COc1ccc(NC(=O)c2cnc(NS(=O)(=O)c3ccccc3)nc2)cc1 | inactive
Cc1ccc(/C=N/NC(=O)C(NC(=O)c2ccccc2)c2n[nH]c(=O)c3ccccc23)cc1 (centres undefined) | inactive
CSc1ncccc1C(=O)OCc1ccc(Br)cc1 | inactive
Cc1ccc(CNC(=O)C2CCCN2C(=O)NCc2ccccc2)cc1 (centres undefined) | inactive
CC(C)C[C@H](NC(=O)C1CC(=O)N(c2ccc3c(c2)OCCO3)C1)C(=O)NC1CCCC1 (some centres undefined) | inactive
CN(C)c1cc[n+](Cc2ccccc2)cc1 | 25 (active)
CS(=O)(=O)c1ccccc1C(=O)Nc1ccc2sccc2c1 | inactive
S=C(Nc1ccc(Br)cc1Cl)NC1CCN(Cc2ccccc2)CC1 | inactive
COc1ccc2oc(C(=O)NCC(Cc3ccccc3)N(C)C)c(C)c2c1 (centres undefined) | inactive
NS(=O)(=O)c1ccc(N=Cc2ccc(Br)s2)cc1 | inactive
Cc1ccccc1CN1CCNC(=O)C1CC(=O)NCCC1=CCCCC1 (centres undefined) | inactive
CC(=O)c1cc(CN2CCC(C(=O)Nc3cccc(-c4cscn4)c3)CC2)cs1 | 25 (active)
Cn1cc(C(=O)c2ccc(Cl)cc2Cl)cc1C(=O)NN | inactive
CCOCCCNC(=O)c1cn(CC(C)C)c(=O)c2c1c1ccccc1n2C | inactive
CCCCNC(=O)c1ccccc1NC(=O)c1ccccc1N(C)S(C)(=O)=O | inactive
COc1ccccc1-n1c(SCC(=O)Nc2cccc(C(=O)O)c2)nnc1-c1ccccc1O | inactive
O=C(/C=C/Nc1ccc(S(=O)(=O)Nc2cnc3ccccc3n2)cc1)c1cccnc1 | inactive
CCNC(=O)c1ccc(OCC(=O)Nc2ccc(F)cc2)c(OC)c1 | inactive
COC(=O)c1ccccc1NS(=O)(=O)c1ccc2[nH]c(=O)[nH]c2c1 | inactive
CCOC(=O)N1CCC(=NNC(N)=O)CC1 | inactive
CCc1ccccc1NC(=O)CSc1nnc(CCNC(=O)OC(C)(C)C)o1 | inactive
CC(Oc1ccc2ccccc2c1)C(=O)NNC(=S)NC(=O)c1ccco1 (centres undefined) | 100 (active)
O=C(CSc1nnc(-c2cccnc2)n1Cc1ccco1)c1ccc(Cl)c(Cl)c1 | inactive
